The test system of assay [1] is Plasmodium falciparum Sir2 (PF13_0152, Sir2A). Kind of assay: Plasmodium falciparum Sir2A binding compounds – biochemical, small-molecule microarray, 635 nm fluorescence, primary screen (AID 1098).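 Note: score merges spot fluorescence intensity with its signal-to-noise ratio.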 Particulars: fluorescence 635 nm, higher = more signal.
A short description of assay [2]: probe aDKK1 binding to arrayed compounds – biochemical, biotinylated probe, 635/667 nm fluorescence, primary screen (AID 1099).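 Note: score merges 667nm spot fluorescence with signal to noise across triplicate slides.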 The following applies: small-molecule microarray, higher = more signal.
Assay [3] is described as follows: probe aCHRDL2 binding to arrayed compounds – biochemical, biotinylated probe, 635/667 nm fluorescence, primary screen (AID 1100). The following applies: small-molecule microarray, higher = more signal.
A short description of assay [4]: change in splice reporter luminescence, either direction, cell-based, HEK293, spliceosome inhibition project, primary screen (AID 1101).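 Note: HEK293 cells carrying a splicing-competent luciferase reporter gene; test concentration not given here.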 Particulars: HEK293 splicing luciferase reporter, 24 h, higher = more signal, called active from +8 up or from −8 down.
Assay [5] has as its target Fibroblast growth factor 10 (Homo sapiens) (UniProt O15520). Description: compounds binding fibroblast growth factor 10 – biochemical, small-molecule microarray, 635 nm fluorescence, primary screen (AID 1102). The following applies: FGF10 binding, fluorescence 635 nm, higher = more signal.
The test system of assay [6] is glycogen synthase kinase-3 (GSK3A per assay name; protocol says GSK3B). Kind of assay: compounds binding glycogen synthase kinase-3 – biochemical, small-molecule microarray, 635 nm fluorescence, GSK3A, primary screen (AID 1103). Note: the record names both GSK3A and GSK3B. Particulars: fluorescence 635 nm, higher = more signal.
Assay [7] deals with Epidermal growth factor receptor (Homo sapiens) (UniProt P00533). Kind of assay: compounds binding epidermal growth factor receptor – biochemical, small-molecule microarray, 635 nm fluorescence, primary screen (AID 1104).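 Note: score merges 667 nm emission intensity with spot signal to noise over triplicate slides.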 Particulars: EGFR binding, higher = more signal.
Assay [8] addresses Follistatin-related protein 3 (Homo sapiens) (UniProt O95633). Kind of assay: compounds binding follistatin-related protein 3 – biochemical, small-molecule microarray, 635 nm fluorescence, primary screen (AID 1105).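 Note: score merges emission near 667 nm and signal to noise per printed spot across three slides.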 The following applies: FSTL3 binding, higher = more signal.
The target in assay [9] is Dickkopf-related protein 1 (Homo sapiens) (UniProt O94907). Kind of assay: small molecules binding DKK1 protein – biochemical, small-molecule microarray, 635 nm fluorescence scan, primary screen (AID 1106).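 Note: score merges emission near 667 nm with signal to noise over three replicate slides.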 Particulars: higher = more signal.
Assay [10] deals with Inhibin beta A chain (activin A). Description: small molecules binding activin A – biochemical, small-molecule microarray, 635 nm fluorescence scan, primary screen (AID 1107).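 Note: mouse activin A protein probed at 4.33 µg/mL on printed slides; score merges bound-protein fluorescence near 667 nm with spot signal-to-noise.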 The following applies: INHBA, higher = more signal.
Assay [11] relates to Human papillomavirus type 1a protein E7 (residues 44-93). Description: small molecules binding HPV E7 44-93 – biochemical, small-molecule microarray, residues 44-93, 635 nm fluorescence, primary screen (AID 1108).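 Note: E7 fragment applied at 1 µg/mL in TBST for 1 h at 4 C; score combines spot fluorescence with its signal to noise ratio.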 The following applies: fluorescence 635 nm, higher = more signal.
The nature of assay [12]: hepatitis C replication reporter changes, two-sided – Huh7 cells, luciferase reporter, HCV replication inhibitor project, primary screen (AID 1109).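 Note: huh7 hepatoma cells harbouring a luciferase neomycin HCV replicon reporter; luciferase luminescence as measure of HCV replicon replication; test concentration not given here.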 The following applies: Huh7 HCV replicon luciferase reporter, 48 h; higher = more signal. On the technique in general: In a reporter assay the amount or activity of a reporter protein is the signal.
For assay [13], the target named is Left-right determination factor 2 (Homo sapiens) (UniProt O00292). Description: small molecules binding LEFTY2 protein – biochemical, small-molecule microarray, 635 nm fluorescence scan, primary screen (AID 1110). The following applies: higher = more signal.
Assay [14] deals with Calmodulin-1 (Homo sapiens) (UniProt P0DP23). Kind of assay: small molecules binding calmodulin-1 with EGTA – biochemical, small-molecule microarray, Cy5-labelled CALM1, profiling panel (AID 1111).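 Note: labelled calmodulin applied in Tris saline Tween buffer holding calcium plus EGTA and DTT.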 The following applies: Cy5-CALM1 binding fluorescence, higher = more signal.
The target is the same in assay [15]. Description: small molecules binding Ca-loaded calmodulin-1 – biochemical, small-molecule microarray, Cy5-labelled CALM1, plus calcium, artefact control for SMM control-protein annotation, profiling panel (AID 1112).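 Note: score merges spot fluorescence with signal to noise from triplicate slides.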 The following applies: Cy5-CALM1 binding fluorescence, higher = more signal.
Assay [16] in a line: probe aWnt5a binding to arrayed compounds – biochemical, biotinylated probe, 635/667 nm fluorescence, primary screen (AID 1113).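 Note: score merges 667 nm fluorescence intensity with signal-to-noise per printed feature.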 Particulars: small-molecule microarray, higher = more signal.
Assay [17] can be described thus: probe aShh binding to arrayed compounds – biochemical, biotinylated probe, 635/667 nm fluorescence, primary screen (AID 1114).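 Note: probe is biotin-labelled aShh protein from a stem cell growth factor screen; measures binding of labelled protein to compounds printed on the slide; score merges feature fluorescence at 667 nm with signal-to-noise.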 The following applies: small-molecule microarray, higher = more signal.
Assay [18] is described as follows: probe aNog binding to arrayed compounds – biochemical, biotinylated probe, 635/667 nm fluorescence, primary screen (AID 1115).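 Note: probe is biotinylated aNog protein used at 0.15 µg/mL for 1 h at 4 C; z-score combines 667 nm fluorescence of each spot with its signal to noise.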 The following applies: small-molecule microarray, higher = more signal.
The target in assay [19] is Torsin-1A-interacting protein 1 (Homo sapiens) (UniProt Q5JTV8). Kind of assay: compound microarray binding of lysate hLAP1 – cell lysate, small-molecule microarray, COS7 lysate, 635/667 nm fluorescence, primary screen (AID 1116). Particulars: 635 nm fluorescence, higher = more signal.
Assay [20] deals with Alpha-bungarotoxin (Bungarus multicinctus) (UniProt P60615). Description: compounds binding labelled alpha-BTX control protein – biochemical, small-molecule microarray, Alexa647 label, 635/667 nm fluorescence, artefact control for SMM control protein annotation, profiling panel (AID 1117). Particulars: alpha-BTX-A647 binding fluorescence, higher = more signal.

The structures appear in SMILES notation. Calls of active or inactive are those of the source.

Chain of Alpha-bungarotoxin (Bungarus multicinctus) (P60615 whole entry, looked up): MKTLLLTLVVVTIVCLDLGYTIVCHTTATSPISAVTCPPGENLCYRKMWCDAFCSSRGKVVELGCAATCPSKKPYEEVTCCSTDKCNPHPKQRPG
Chain of Fibroblast growth factor 10 (Homo sapiens) (O15520 whole entry, looked up): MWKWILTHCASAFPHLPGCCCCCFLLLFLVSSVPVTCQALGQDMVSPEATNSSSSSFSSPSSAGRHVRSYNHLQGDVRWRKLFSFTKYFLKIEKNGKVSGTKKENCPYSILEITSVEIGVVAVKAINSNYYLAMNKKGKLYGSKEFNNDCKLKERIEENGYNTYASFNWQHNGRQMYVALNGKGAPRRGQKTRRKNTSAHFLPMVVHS
Chain of Dickkopf-related protein 1 (Homo sapiens) (O94907 whole entry, looked up): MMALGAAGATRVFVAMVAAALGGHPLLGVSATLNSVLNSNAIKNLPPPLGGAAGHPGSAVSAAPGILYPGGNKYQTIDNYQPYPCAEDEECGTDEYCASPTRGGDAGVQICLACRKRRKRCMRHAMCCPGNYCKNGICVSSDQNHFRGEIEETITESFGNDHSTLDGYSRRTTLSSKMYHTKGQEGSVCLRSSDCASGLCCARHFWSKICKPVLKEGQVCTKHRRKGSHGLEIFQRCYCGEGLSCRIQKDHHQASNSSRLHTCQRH
Chain of Torsin-1A-interacting protein 1 (Homo sapiens) (Q5JTV8 whole entry, looked up): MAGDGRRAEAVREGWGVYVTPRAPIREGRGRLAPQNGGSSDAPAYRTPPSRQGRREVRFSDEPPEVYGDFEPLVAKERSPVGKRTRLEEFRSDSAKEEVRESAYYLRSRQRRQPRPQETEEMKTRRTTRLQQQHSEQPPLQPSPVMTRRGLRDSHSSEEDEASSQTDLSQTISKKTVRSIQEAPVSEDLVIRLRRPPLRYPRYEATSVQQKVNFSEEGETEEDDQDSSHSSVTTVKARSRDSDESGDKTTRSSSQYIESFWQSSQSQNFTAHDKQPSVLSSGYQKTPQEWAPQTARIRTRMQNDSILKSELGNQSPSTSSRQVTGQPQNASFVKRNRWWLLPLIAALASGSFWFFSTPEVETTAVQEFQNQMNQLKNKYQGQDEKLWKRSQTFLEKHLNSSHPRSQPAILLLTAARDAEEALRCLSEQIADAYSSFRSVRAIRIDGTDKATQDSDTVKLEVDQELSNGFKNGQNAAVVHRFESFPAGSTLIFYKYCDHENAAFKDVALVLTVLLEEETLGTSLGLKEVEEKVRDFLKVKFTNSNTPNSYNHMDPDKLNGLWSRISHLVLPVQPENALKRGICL
Chain of Follistatin-related protein 3 (Homo sapiens) (O95633 whole entry, looked up): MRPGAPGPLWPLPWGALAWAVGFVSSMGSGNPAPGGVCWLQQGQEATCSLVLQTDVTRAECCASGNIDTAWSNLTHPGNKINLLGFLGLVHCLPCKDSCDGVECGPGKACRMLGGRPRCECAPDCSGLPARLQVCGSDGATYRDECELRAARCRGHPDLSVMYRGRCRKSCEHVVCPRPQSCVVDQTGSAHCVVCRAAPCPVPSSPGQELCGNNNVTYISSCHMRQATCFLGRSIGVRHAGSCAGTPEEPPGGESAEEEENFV
Chain of Epidermal growth factor receptor (Homo sapiens) (P00533 whole entry, looked up): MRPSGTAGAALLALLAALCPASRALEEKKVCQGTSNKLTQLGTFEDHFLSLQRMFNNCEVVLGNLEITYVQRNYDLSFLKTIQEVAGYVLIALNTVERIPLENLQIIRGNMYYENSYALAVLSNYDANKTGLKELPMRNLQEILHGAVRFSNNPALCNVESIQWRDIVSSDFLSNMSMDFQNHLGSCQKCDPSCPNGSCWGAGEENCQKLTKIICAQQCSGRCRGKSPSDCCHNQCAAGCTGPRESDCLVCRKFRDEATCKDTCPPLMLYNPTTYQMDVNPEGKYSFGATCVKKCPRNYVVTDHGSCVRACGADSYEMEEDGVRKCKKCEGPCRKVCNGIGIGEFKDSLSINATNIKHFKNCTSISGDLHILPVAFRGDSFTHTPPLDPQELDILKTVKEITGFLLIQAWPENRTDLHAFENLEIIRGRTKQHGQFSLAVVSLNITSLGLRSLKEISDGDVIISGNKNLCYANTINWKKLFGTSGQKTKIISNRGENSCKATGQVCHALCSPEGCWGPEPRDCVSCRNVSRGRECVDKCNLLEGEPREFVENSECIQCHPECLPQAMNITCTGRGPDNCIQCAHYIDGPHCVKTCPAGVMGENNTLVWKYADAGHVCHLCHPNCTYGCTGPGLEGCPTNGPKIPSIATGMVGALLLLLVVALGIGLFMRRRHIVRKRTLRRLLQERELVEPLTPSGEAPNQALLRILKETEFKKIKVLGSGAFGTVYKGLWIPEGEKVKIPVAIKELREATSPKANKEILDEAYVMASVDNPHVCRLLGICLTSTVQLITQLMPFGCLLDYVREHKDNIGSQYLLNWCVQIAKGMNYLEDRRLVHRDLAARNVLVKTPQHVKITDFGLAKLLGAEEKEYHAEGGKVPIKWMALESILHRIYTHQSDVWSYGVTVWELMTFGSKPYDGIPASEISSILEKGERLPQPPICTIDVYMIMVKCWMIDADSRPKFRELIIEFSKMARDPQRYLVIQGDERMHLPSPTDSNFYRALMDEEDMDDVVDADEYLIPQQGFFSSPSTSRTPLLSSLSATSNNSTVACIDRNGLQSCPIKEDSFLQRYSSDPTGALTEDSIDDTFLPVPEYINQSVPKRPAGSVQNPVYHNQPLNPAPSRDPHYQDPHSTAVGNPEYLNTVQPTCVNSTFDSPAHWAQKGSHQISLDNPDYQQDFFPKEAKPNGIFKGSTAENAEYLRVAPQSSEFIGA
Chain of Left-right determination factor 2 (Homo sapiens) (O00292 whole entry, looked up): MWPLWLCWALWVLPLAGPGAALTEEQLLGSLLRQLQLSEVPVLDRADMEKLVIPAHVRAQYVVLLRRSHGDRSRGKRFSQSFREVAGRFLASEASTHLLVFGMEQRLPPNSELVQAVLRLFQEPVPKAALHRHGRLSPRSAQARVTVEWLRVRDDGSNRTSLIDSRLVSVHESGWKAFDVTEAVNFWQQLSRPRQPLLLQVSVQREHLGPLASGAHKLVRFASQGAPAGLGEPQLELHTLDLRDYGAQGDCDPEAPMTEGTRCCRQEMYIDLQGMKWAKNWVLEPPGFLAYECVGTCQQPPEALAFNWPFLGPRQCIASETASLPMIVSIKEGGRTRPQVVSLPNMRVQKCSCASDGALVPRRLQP

`COCCCNC(=O)[C@@]1(CCS(=O)(=O)c2ccccc2)N=C(c2ccc(OCCCO)cc2)O[C@H]1c1ccccc1`: the composite z-score in assay [1] is 1.69; in assay [2], 1.45; in [3], 1.16; in assay [5] it was 1.12; in [6], 1.29; in [7], -0.11. In addition, the composite z-score in assay [8] was -0.21; in assay [9] it was 0.026; in assay [10], 0.0123; in [11], 0.432; in assay [13], -0.133; in assay [14], 0.361. Further, the composite z-score in assay [15] turned out to be 0.4; in [16], 0.525; in assay [17], 0.179; in [18] it was 2.11; in assay [19], 2.95; in [20] it was 2.44. Besides, the values for the z-score in assay [4] and in assay [12] were 0.409 (inactive) and -1.2, respectively.
In the case of `O=C1[C@H]2[C@H]3[C@H](O)[C@H](O)CC(=NOC[C@@H](O)COCc4ccco4)[C@@H]3CC[C@H]2C(=O)N1c1ccc(F)cc1F`, the composite z-score in assay [1] is 0.365; in assay [2], -0.399; in assay [3], -0.712; in assay [5], 0.579; in [6], 0.318; in [7], 0.931. Further, the composite z-score in assay [8] is 0.499; in assay [9], 0.671; in assay [10], 0.574; in assay [11], 0.427; in assay [13], 0.74; in [14] it was -0.616. For the same compound, the composite z-score in assay [15] is -1.01; in assay [16] it was -0.0792; in assay [17], -0.13; in [18], -0.236; in assay [19], 0.515; in [20], -0.255. In addition, the z-score is 0.237 (inactive) in assay [4] and 0.199 in assay [12].
Turning to `CC1CC/C=C\[C@H]2OC34C=CCN(Cn5nnc6ccccc65)C(=O)[C@H]3N(CCO)C(=O)[C@@H]4C2C(=O)O1` (stereo not given in full), the composite z-score in [1] is 2; in assay [2] it was -0.559; in [3], 0.514; in assay [5], -1.16; in [6], 0.476; in assay [7] it was -1.01. Also, the composite z-score is 0.0695 in [8]; -0.52 in assay [9]; 1.19 in assay [10]; -0.487 in assay [11]; -0.28 in assay [13]; -0.614 in [14]. Also, the composite z-score in [15] is 0.383; in assay [16], -0.147; in [17] it was -0.291; in assay [18], -0.256; in assay [19], 2; in assay [20] it was -0.118. Moreover, the z-score is -1.58 (inactive) in [4] and -0.505 in assay [12].
Consider `Cn1c(=O)n2n(c1=O)[C@H]1[C@H](O)[C@@H]3O[C@@H]3C(=NOC[C@@H](O)COCc3ccco3)[C@H]1CC2`, for which the composite z-score in assay [1] was 0.608; in assay [2], -0.198; in assay [3], -0.505; in assay [5], 0.131; in assay [6], 0.698; in assay [7] it was 0.475. Moreover, the composite z-score in assay [8] is 0.541; in assay [9] it was 0.0999; in [10] it was 0.0409; in [11] it was 0.499; in assay [13], 0.83; in assay [14] it was 0.132. Further, the composite z-score in assay [15] is -0.844; in assay [16] it was -0.216; in [17] it was -0.468; in [18], 0.964; in [19], 0.314; in assay [20] it was 0.318. The results for the z-score in assay [4] and in assay [12] were -0.695 (inactive) and 0.481, respectively.
Turning to `N#Cc1ccc(NN2C(C(O)c3cccc4ccccc34)C=CC3C(=O)N(c4ccccc4)C(=O)C32)cc1` (stereo not given), the composite z-score in assay [1] was 0.582; in [2], 0.687; in assay [3] it was 1.14; in [5], 0.899; in assay [6], 0.676; in [7], 0.316. The composite z-score was 0.898 in assay [8]; -0.203 in [9]; 0.478 in assay [10]; 1.48 in assay [11]; 0.221 in assay [13]; 1.74 in [14]. Besides, the composite z-score in [15] was 0.164; in [16], 0.139; in assay [17] it was 0.23; in assay [18], 0.837; in assay [19], 0.365; in assay [20], 1.09. Further, the z-score in assay [4] is 1.27 (inactive); in assay [12], 0.148.
Regarding `COc1ccc(-c2nc3c(c4c2C[C@H](C)OC4)CN(CCC(C)C)CC3)cc1`, the composite z-score in assay [1] is 0.785; in assay [2], -0.0348; in assay [3] it was -0.514; in [5], 1.02; in assay [6], 1.08; in assay [7], 0.472. In addition, the composite z-score in assay [8] was 1; in assay [9], 0.388; in [10], -0.296; in [11], 1.35; in assay [13], 0.6; in assay [14] it was 0.518. Also, the composite z-score in assay [15] is 0.038; in assay [16], -0.0239; in assay [17], 0.123; in [18] it was -0.131; in [19], 0.269; in assay [20] it was 0.615. The z-score is 0.386 (inactive) in assay [4] and -0.257 in [12].

For the origin of these results see PubChem BioAssay.
